Data on 49 molecules can be found in the supplement of paper PMC12340641.

In all, about 1,000 compounds were measured (“relative growth in counter assay (no AraC = 100%, AraC + DMSO = 0%)”: median about -1.1, highest 2% from about 20 on). The full list was thinned out, with the highest values kept by preference.

The assay concerns HEK293FT dCK*-only. Nature of the assay: relative growth in counter assay (no AraC = 100%, AraC + DMSO = 0%); higher = more growth rescue independent of IKZF1. The note with it: compound concentration: 5 uM; AraC concentration: 0.3 uM; overnight pretreatment + 4 days AraC. The protocol:
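Growth recovery screen of the molecular-glue-like (Specs) library. HEK293FT cells expressing a dCK*-IKZF1 fusion (primary) or dCK* alone (counter) were pretreated overnight with compound at 5 uM, then given 0.3 uM AraC for 4 days. Hoechst nuclei were counted by imaging. Primary: normalised to pomalidomide (100%) and DMSO (0%), mean of 2 replicates. Counter: normalised to no-AraC (100%) and AraC+DMSO (0%), single replicate.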
Consider `COc1nccnc1NS(=O)(=O)c1ccc(NC(=S)NC(=O)/C=C/c2cccs2)cc1`, for which the “relative growth in counter assay” value is 8.21%.
Regarding `Cc1cnc(Nc2cccc(C3CCN(C(=O)C4C5C=CC(C5)C4C(=O)NCCO)CC3)n2)s1` (centres undefined), the “relative growth in counter assay” value amounted to -24.7%.
For the molecule `Cc1cnc(Nc2cccc(C3CCN(CC(=O)N(C)C4CCCCC4)CC3)n2)s1`, the “relative growth in counter assay” value is -15.6%.
On to `Cc1csc(Nc2cccc(C3CN(C(=O)COc4c(C)cccc4C)CCO3)n2)n1` (centres undefined), for which the “relative growth in counter assay” value is 1.27%.
With `Cc1cc(NS(=O)(=O)c2ccc(NC(=O)c3cc4ccccc4o3)cc2)nc(C)n1`, the “relative growth in counter assay” value turned out to be -3.17%.
The result for `CC(=O)N1CCC(Cc2cccc(Nc3nc(C)cs3)n2)CC1` reads 24.3%.
Take `Cn1nccc1/C=C/C(=O)N1CCCC1c1csc(Nc2ccccn2)n1` (centres undefined): the “relative growth in counter assay” value is -0.93%.
The result for `Cc1cnc(Nc2cccc(C3CN(C(=O)C4CCCC4)CCO3)n2)s1` (centres undefined) reads -17%; that for `CCCC(=O)Nc1ccc(S(=O)(=O)Nc2cc(OC)nc(OC)n2)cc1`, -1.4%; that for `Cn1c(SCC(=O)Nc2ccccn2)nc2ccccc21`, 0.85%.
With `CN(CC(=O)N1CCOC(c2cccc(Nc3nccs3)n2)C1)Cc1ccccc1F` (centres undefined), the “relative growth in counter assay” value came to 0.79%.
Take `CCCC(C)C(=O)Nc1ccc(S(=O)(=O)Nc2nccc(C)n2)cc1` (centres undefined): the “relative growth in counter assay” value was -3.64%.
As to `Cc1ccc(C(C)(C)C(=O)N2CCCC2c2cccc(Nc3ncc(C)s3)n2)cc1` (centres undefined), the “relative growth in counter assay” value was -21%.
As for `O=C(CCCOc1ccccc1)Nc1ccc(S(=O)(=O)Nc2ncccn2)cc1`, the “relative growth in counter assay” value is 2.79%.
As for `CC(C)(C)c1ccccc1OCC(=O)Nc1ccc(S(=O)(=O)Nc2ncccn2)cc1`, the “relative growth in counter assay” value was -1.93%.
As to `NCC(=O)N1CCC(c2cccc(Nc3ncc(Cl)s3)n2)CC1`, the “relative growth in counter assay” value was determined as -23.9%.
For the molecule `Cc1cnc(Nc2cccc(CC3CCN(C(=O)C4CCCCC4)CC3)n2)s1`, the “relative growth in counter assay” value is -6.51%.
On to `O=[N+]([O-])c1ccc(S(=O)(=O)Nc2ccc(S(=O)(=O)Nc3ncccn3)cc2)cc1`, for which the “relative growth in counter assay” value turned out to be 0.33%.
On to `CC(=O)N1CCCC(c2csc(Nc3ccc(C)cn3)n2)C1` (centres undefined), for which the “relative growth in counter assay” value was determined as 2.06%.
As for `O=C(CS(=O)(=O)c1ccccc1)Nc1ccc(S(=O)(=O)Nc2ncccn2)cc1`, the “relative growth in counter assay” value is 8.67%.
The result for `O=C(CO)N1CCC(c2cccc(Nc3ncc(-c4ccccc4)s3)n2)CC1` reads -21.4%.
Turning to `O=C(C1CCCCC1)N1CCC(c2cccc(Nc3nccs3)n2)CC1`, the “relative growth in counter assay” value was -10.8%.
On to `O=C(O)CCOCCOCCNc1ccc2c(c1)C(=O)N(C1CCC(=O)NC1=O)C2=O` (centres undefined), for which the “relative growth in counter assay” value was -0.35%.
The same measure for `CC(C)(C)CC(=O)Nc1ccc(S(=O)(=O)Nc2ncccn2)cc1`: -0.2%; for `CNC(=O)C1(c2cccc(Nc3ncc(C)s3)n2)CCN(C(=O)C2CCCCC2)CC1`: -21.2%.
Turning to `Cc1cc(NS(=O)(=O)c2ccc(NC(=O)COc3ccc(C(C)C)cc3)cc2)nc(C)n1`, the “relative growth in counter assay” value was -0.57%.
In the case of `Cc1nc(Nc2cccc(C3CCN(CC(=O)N4CCC(C)CC4)CC3)n2)sc1C`, the “relative growth in counter assay” value turned out to be 26.6%.
The result for `CC(=O)N1CCCC(c2csc(Nc3ccccn3)n2)C1` (centres undefined) reads 0.33%; that for `Cc1cnc(Nc2cccc(C3CN(C(=O)Cc4ccccc4)CCO3)n2)s1` (centres undefined), -5.45%; that for `Cn1nccc1/C=C/C(=O)N1CCCC(c2csc(Nc3ccccn3)n2)C1` (centres undefined), 29%.
For `CC(=O)Nc1cccc(-c2csc(Nc3cccc(C)n3)n2)c1`, the “relative growth in counter assay” value is 5.94%.
The same measure for `CCC(Oc1ccccc1)C(=O)Nc1ccc(S(=O)(=O)Nc2ncccn2)cc1` (centres undefined): 27.4%; for `Cc1csc(Nc2cccc(C3CCCN3C(=O)c3ccc4c(c3)CCCN4C)n2)n1` (centres undefined): 13.3%; for `CC(=O)Nc1ccc(S(=O)(=O)N(Cc2ccccc2)c2ccccn2)cc1`: 21%.
Consider `CCOCCC(=O)Nc1ccc(S(=O)(=O)Nc2ncccn2)cc1`, for which the “relative growth in counter assay” value was 3.97%.
For the molecule `Cc1csc(Nc2cccc(C3CCCN3CC(N)=O)n2)n1` (centres undefined), the “relative growth in counter assay” value is 16.8%.
The result for `CS(=O)(=O)Nc1ccc(S(=O)(=O)Nc2ncccn2)cc1` reads 3.46%; that for `Cc1cnc(Nc2cccc(C3CN(C(=O)C4(c5ccccc5)CC4)CCO3)n2)s1` (centres undefined), -7.66%; that for `CCCCc1cnc(Nc2cccc(C3CCN(C(=O)[C@@H]4CCCN4CCO)CC3)n2)s1`, 2.3%.
As to `COc1ccc(N2CC(C(=O)Nc3ccc(S(=O)(=O)Nc4nc(C)cc(C)n4)cc3)CC2=O)cc1` (centres undefined), the “relative growth in counter assay” value is 7.32%.
In the case of `CCC(Oc1ccccc1)C(=O)Nc1ccc(S(=O)(=O)Nc2nc(C)cc(C)n2)cc1` (centres undefined), the “relative growth in counter assay” value was -3.58%.
For the molecule `Cc1ccc2[nH]nc(C(=O)N3CCCC3c3cccc(Nc4nc(C)cs4)n3)c2c1` (centres undefined), the “relative growth in counter assay” value was found to be 2.1%.
As to `O=C(O)CCOCCOCCOCCNc1cc2c(cc1F)C(=O)N(C1CCC(=O)NC1=O)C2=O` (centres undefined), the “relative growth in counter assay” value is 0.94%.
As to `CCC(C)C(=O)Nc1ccc(S(=O)(=O)Nc2nccc(C)n2)cc1` (centres undefined), the “relative growth in counter assay” value was determined as -7.22%.
For the molecule `CC(=O)Nc1ccc(-c2csc(Nc3ccccn3)n2)cc1`, the “relative growth in counter assay” value was 15.7%.
Regarding `Cc1ccnc(NS(=O)(=O)c2ccc(NC(=O)Cc3c(F)cccc3Cl)cc2)n1`, the “relative growth in counter assay” value was found to be 10%.
On to `Cc1cc(C)nc(NS(=O)(=O)c2ccc(NC(=O)C(C)C)cc2)n1`, for which the “relative growth in counter assay” value was 2.66%.
The same measure for `COc1cc(NS(=O)(=O)c2ccc(NC(=O)c3ccc([N+](=O)[O-])cc3)cc2)nc(OC)n1`: 4.43%; for `COc1ccc(CCC(=O)N2CCOC(c3cccc(Nc4ncc(C)s4)n3)C2)cc1` (centres undefined): 9.66%.
